# Assay results from PubChem BioAssay AID1117294 (Broad Institute, 2014).
# Values without a mark were called inactive.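 How the source made its calls: active means Lowers HeLa cell ATP signal, with fitted half-maximal potency at most twice the top tested dose in every run; inconclusive means runs disagree, or fits flat mid-range or poor; inactive means every run inactive, including signal rising.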
# Assay: HeLa cell cytotoxicity, dose response, cytotoxicity control, CellTiter-Glo luminescence, dry powder, set 3 (AID 1117294)
# Settings: HeLa viability, ATP luminescence (CellTiter-Glo), 72 h
smiles,measurement,setting,value
COc1ccc(C(=O)O)cc1S(=O)(=O)Nc1cccc(N2CCCCC2)c1C(F)(F)F,max activity,,15.2%
O=S(=O)(O)c1ccc(N2N=C(c3ccccc3)CC2c2ccccc2)cc1 (stereo not drawn),max activity,at 0.0015 µM,-32.4%
COc1ccc(C(=O)O)cc1S(=O)(=O)Nc1cc(C(F)(F)F)ccc1N1CCOCC1,max activity,at 0.003 µM,-16.9%
COc1ccc(C(=O)O)cc1S(=O)(=O)Nc1cc(C(F)(F)F)ccc1N1CCCCC1,max activity,at 0.0235 µM,-13.4%
same,max activity,at 12 µM,-15.9%
COc1ccc(C(=O)O)cc1S(=O)(=O)Nc1cc(C(F)(F)F)ccc1N(C)C,max activity,at 6 µM,-19%
COc1ccc(C(=O)O)cc1S(=O)(=O)N1CCN(c2ccc(C(F)(F)F)cc2N)CC1,max activity,at 12 µM,-20.1%
COc1ccc(C(=O)Nc2cccc(C(F)(F)F)c2)cc1S(=O)(=O)O,max activity,at 26 µM,-20.5%
